# Results reported in PubChem BioAssay (Tox21).
# Records with an inconclusive call do not appear. A call without a number means that no potency is given here. Some compounds were tested as several samples or in several runs, with calls that do not always agree. The source made the active and inactive calls. Unless noted, calls follow the shape of the dose curve; as a rule, active = well fitted curve in the direction sought with a large enough effect in the repeat runs; inconclusive = weak or mixed curves; inactive = no such curve, though single readings can be large; an effect the other way counts as inactive or inconclusive.
# Key:
# [1] = target: Thyrotropin receptor (Homo sapiens) (UniProt P16473); assay: qHTS assay to identify small molecule antagonists of the thyroid stimulating hormone receptor (TSHR) signaling pathway (AID 1259385; calls by dose curve; also: nearly all actives have a fitted effect of over 20% in size)
# How it was run: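 TSHR-HEK293 cells (800/well) plated 18 h, then compounds with Ro20-1724 and TSH at 1.5 ng/mL final, 30 min at room temperature. cAMP quantified by HTRF (cAMP-d2/anti-cAMP-cryptate, 1 h); 15 concentrations in triplicate.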
# [2] = qHTS assay to identify small molecule agonists of the estrogen receptor alpha (ER-alpha) signaling pathway in the presence of an antagonist - cell viability counter screen (AID 1259386);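 also: series mostly up to about 92 µM; cells exposed to compounds for 22 h at 37 °C before the viability read; nearly all actives have a fitted effect of over 30% in size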
# How it was run: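 VM7Luc4E2, stripped-serum pre-culture 5 d; 24hr plating; +ICI-182,780 10.0nM final; cpds 15 conc, 22hr, 37C/5% CO2; CellTiter-Fluor added at 21hr, fluorescence 1hr later.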
# [3] = target: Progesterone receptor (Homo sapiens) (UniProt P06401); assay: qHTS assay to identify small molecule agonists of the progesterone receptor (PR) signaling pathway (AID 1346784; calls by dose curve; also: nearly all actives have a fitted effect of over 30% in size)
# How it was run: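 Using charcoal-stripped serum (2%) to limit endogenous steroids, PR-UAS-bla HEK 293T cells received compounds for 16 hr at 37C after 6 hr plating; beta-lactamase FRET fluorescence was recorded following 2 hr substrate loading at room temperature.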
# [4] = target: Progesterone receptor (Homo sapiens) (UniProt P06401); assay: qHTS assay to identify small molecule antagonists of the progesterone receptor (PR) signaling pathway (AID 1346795; active = well fitted inhibition curve with a large enough effect in the signal ratio in the repeat runs, not every such curve was filed as active; the % refers to the signal ratio)
# How it was run: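 Inhibition of R5020-induced (1 nM final) beta-lactamase reporter signal in PR-UAS-bla HEK293T cells was scored by FRET fluorescence after overnight (16 hr) compound treatment.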
# [5] = qHTS assay to identify small molecule antagonists of the progesterone receptor (PR) signaling pathway - cell viability counter screen (AID 1346798); also: series mostly up to about 92 µM; nearly all actives have a fitted effect of over 50% in size
# How it was run: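 ATP content as viability readout: CellTiter-Glo luminescence, 30 min room temperature, in PR-UAS-bla HEK293T cells after 16 hr compound/R5020 treatment at 37C and 5% CO2.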
# [6] = qHTS assay to identify small molecule agonists of the progesterone receptor (PR) signaling pathway - cell viability counter screen (AID 1346799; calls by dose curve; also: nearly all actives have a fitted effect of over 45% in size; also: potency is read from the fitted curve at half-maximal effect)
# How it was run: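 Cytotoxicity in PR-bla HEK293T cells: 16 h compound, 37C; CellTiter-Glo added post-FRET read; luminescence after 30 min RT.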
# [7] = qHTS assay to identify small molecule antagonists of the TGF-beta/Smad signaling pathway - cell viability counter screen (AID 1346824); also: nearly all actives have a fitted effect of over 50% in size
# How it was run: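 SBE-bla HEK 293T cells, incubated overnight, then compound plus 0.25 ng/mL TGF-beta1 (stock added) for 5 hr at 37 C. Viability was read in the same wells by CellTiter-Glo luminescence after 30 min at room temperature.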
# [8] = qHTS assay to identify small molecule agonists of the TGF-beta/Smad signaling pathway (AID 1346859; active = well fitted activation curve with a large enough effect in the signal ratio in the repeat runs, not every such curve was filed as active; the % refers to the signal ratio; also: series mostly up to about 77 µM)
# How it was run: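 Stable Smad binding element-beta-lactamase HEK 293T cells; 5 hr compound exposure at 37 C under 5% CO2; 2 hr room-temperature substrate step; fluorescence excited at 405 nm, collected at 460 nm and 530 nm.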
# [9] = target: Thyrotropin-releasing hormone receptor (Homo sapiens) (UniProt P34981); assay: qHTS assay to identify small molecule antagonists of the thyrotropin-releasing hormone receptor (TRHR) signaling pathway (AID 1346877; active = well fitted inhibition curve with a large enough effect in the repeat runs, not every such curve was filed as active; also: series mostly up to about 51 µM)
# How it was run: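 Intracellular calcium fluorescence, read kinetically every second over 3 min, reports TRH-evoked signalling in HEK293 cells carrying TRHR. Test compounds were added 5 min ahead of a 1 nM TRH challenge.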
# [10] = target: Thyrotropin-releasing hormone receptor (Homo sapiens) (UniProt P34981); assay: qHTS assay to identify small molecule agonists of the thyrotropin-releasing hormone receptor (TRHR) signaling pathway (AID 1346891; calls by dose curve;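 also: HEK293 cells expressing TRHR with calcium dye readout; series mostly up to about 58 µM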)
# How it was run: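 In 1536-format, 1500 TRHR-Hek293 cells per well grew 18 h, took up calcium dye for 2 h at 37 °C, received compound, and were read kinetically; 15-point titrations, triplicates.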
# [11] = Human pregnane X receptor (PXR) small molecule agonists, qHTS cell viability counter screen (AID 1346977); also: nearly all actives have a fitted effect of over 50% in size
# How it was run: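 Readout is CellTiter-Fluor fluorescence from PXR-Luc HepG2 cells. Plated cells rested 5hr, then were treated with compounds for 24hr at 37C and 5% CO2, with reagent present during the last hour.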
# [12] = Caspase-3/7 induction in HepG2 cells by small molecules, qHTS assay (AID 1346978); also: nearly all actives have a fitted effect of over 15% in size
# How it was run: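 Wild-type HepG2 cells, 2,000/well, settled 5 hr at 37 C and 5% CO2, then compound-treated for 17 hr; caspase-3/7 activity read by luminescent Caspase-Glo 3/7 after 30 min at room temperature.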
# [13] = Caspase-3/7 induction in CHO-K1 cells by small molecules, qHTS cell viability counter screen (AID 1346979); also: nearly all actives have a fitted effect of over 35% in size; also: potency is read from the fitted curve at half-maximal effect
# How it was run: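 To flag cytotoxic compounds, treated CHO-K1 wild-type cells were given CellTiter-Fluor at 16hr and read fluorescently after 1hr at 37C; the caspase-3/7 luminescence was measured in these same wells.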
# [14] = Caspase-3/7 induction in CHO-K1 cells by small molecules, qHTS assay (AID 1346980); also: nearly all actives have a fitted effect of over 15% in size
# How it was run: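 Wild-type CHO-K1 cells exposed to compounds for 17hr at 37 C, 5% CO2. Caspase-3/7 activity then measured by Caspase-Glo 3/7 luminescence after 30min at room temperature.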
# [15] = Caspase-3/7 induction in HepG2 cells by small molecules, qHTS cell viability counter screen (AID 1346981); also: series mostly up to about 92 µM; nearly all actives have a fitted effect of over 30% in size
# How it was run: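 HepG2, WT, 2,000 cells/well; 5 hr pre-incubation 37 C/5% CO2; compound pin-transferred from DMSO; 16 hr exposure; CellTiter-Fluor, 1 hr; fluorescence read.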
# [16] = qHTS assay to identify small molecule agonists of the TGF-beta/Smad signaling pathway - cell viability counter screen (AID 1346829); also: top concentration of the series differs between compounds; nearly all actives have a fitted effect of over 45% in size
# How it was run: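 Cytotoxicity counter screen: CellTiter-Glo luminescence (30 min, room temperature) measured in the SBE-bla HEK 293T reporter wells after 5 hr compound treatment at 37 C and the 2 hr substrate step.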
# [17] = target: Nuclear receptor subfamily 1 group I member 2 (Homo sapiens) (UniProt O75469); assay: Human pregnane X receptor (PXR) small molecule agonists, qHTS assay (AID 1346982); also: nearly all actives have a fitted effect of over 35% in size; also: potency is read from the fitted curve at half-maximal effect
# How it was run: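 Luciferase signal from ONE-Glo (30 min, room temperature) measured activation of hPXR-driven CYP3A4 reporter expression in PXR-Luc HepG2 cells treated with compounds for 24 hr at 37 C.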
# [18] = target: Nuclear receptor subfamily 1 group I member 2 (Rattus norvegicus) (UniProt Q9R1A7); assay: Rat pregnane X receptor (rPXR) activation by small molecules, qHTS assay (AID 1346983); settings: rPXR luciferase reporter cells, One-Glo luminescence, 24 h; stronger effect = higher value; also: nearly all actives have a fitted effect of over 20% in size
# How it was run: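 Cell-based rPXR activation assay: rPXR cells, 2,000 per well, rested 5hr at 37 C, then exposed to compounds in DMSO for 24 hr at 37 C. Luciferase activity read by One-Glo luminescence after 30 min at room temperature.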
# [19] = target: Nuclear receptor subfamily 1 group I member 2 (Homo sapiens) (UniProt O75469); assay: CYP3A4 induction through human pregnane X receptor (PXR) by small molecules, qHTS assay (AID 1346984); also: nearly all actives have a fitted effect of over 40% in size
# How it was run: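 Luminescence readout: luciferase signal after One-Glo (30 min, room temperature), following 3 h at 37C with 3uM final Luciferin-IPA P450 substrate. Cells were DPX-2 (HepG2, PXR/CYP3A4-luc co-transfected) dosed for 24 h.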
# [20] = target: Nuclear receptor subfamily 1 group I member 2 (Homo sapiens) (UniProt O75469); assay: Human pregnane X receptor (PXR) activation by small molecules, qHTS assay (AID 1346985); also: nearly all actives have a fitted effect of over 40% in size
# How it was run: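 DPX-2 cells (HepG2 co-transfected with a PXR response element and a CYP3A4-promoter luciferase construct) were seeded at 2,000 per well, rested 5 hr at 37C, then exposed to DMSO-dissolved compounds for 24 hr. Activation was read as luciferase luminescence.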
# Chain of Thyrotropin-releasing hormone receptor (Homo sapiens) (P34981 whole entry, looked up): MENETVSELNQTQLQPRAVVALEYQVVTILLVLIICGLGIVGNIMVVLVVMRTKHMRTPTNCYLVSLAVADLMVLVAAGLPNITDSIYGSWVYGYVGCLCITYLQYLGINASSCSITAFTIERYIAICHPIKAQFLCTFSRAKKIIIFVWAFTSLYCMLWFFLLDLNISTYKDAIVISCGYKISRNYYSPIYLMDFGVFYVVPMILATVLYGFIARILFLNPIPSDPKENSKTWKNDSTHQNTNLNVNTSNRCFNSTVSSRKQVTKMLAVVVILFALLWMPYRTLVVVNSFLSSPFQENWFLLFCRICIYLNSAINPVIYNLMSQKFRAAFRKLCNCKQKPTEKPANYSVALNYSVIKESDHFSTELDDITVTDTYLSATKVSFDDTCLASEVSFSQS
# Chain of Nuclear receptor subfamily 1 group I member 2 (Homo sapiens) (O75469 whole entry, looked up): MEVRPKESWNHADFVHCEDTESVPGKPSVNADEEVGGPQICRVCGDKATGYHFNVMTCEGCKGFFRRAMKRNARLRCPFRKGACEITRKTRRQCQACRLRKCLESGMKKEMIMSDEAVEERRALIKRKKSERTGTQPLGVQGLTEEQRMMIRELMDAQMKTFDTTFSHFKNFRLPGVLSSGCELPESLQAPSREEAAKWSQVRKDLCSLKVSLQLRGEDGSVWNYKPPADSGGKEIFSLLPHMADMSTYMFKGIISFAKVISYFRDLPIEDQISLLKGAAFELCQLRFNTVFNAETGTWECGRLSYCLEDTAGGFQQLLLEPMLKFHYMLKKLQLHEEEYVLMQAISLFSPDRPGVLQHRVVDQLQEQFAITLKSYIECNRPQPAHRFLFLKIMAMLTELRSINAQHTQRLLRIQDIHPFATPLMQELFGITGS
# Chain of Progesterone receptor (Homo sapiens) (P06401 whole entry, looked up): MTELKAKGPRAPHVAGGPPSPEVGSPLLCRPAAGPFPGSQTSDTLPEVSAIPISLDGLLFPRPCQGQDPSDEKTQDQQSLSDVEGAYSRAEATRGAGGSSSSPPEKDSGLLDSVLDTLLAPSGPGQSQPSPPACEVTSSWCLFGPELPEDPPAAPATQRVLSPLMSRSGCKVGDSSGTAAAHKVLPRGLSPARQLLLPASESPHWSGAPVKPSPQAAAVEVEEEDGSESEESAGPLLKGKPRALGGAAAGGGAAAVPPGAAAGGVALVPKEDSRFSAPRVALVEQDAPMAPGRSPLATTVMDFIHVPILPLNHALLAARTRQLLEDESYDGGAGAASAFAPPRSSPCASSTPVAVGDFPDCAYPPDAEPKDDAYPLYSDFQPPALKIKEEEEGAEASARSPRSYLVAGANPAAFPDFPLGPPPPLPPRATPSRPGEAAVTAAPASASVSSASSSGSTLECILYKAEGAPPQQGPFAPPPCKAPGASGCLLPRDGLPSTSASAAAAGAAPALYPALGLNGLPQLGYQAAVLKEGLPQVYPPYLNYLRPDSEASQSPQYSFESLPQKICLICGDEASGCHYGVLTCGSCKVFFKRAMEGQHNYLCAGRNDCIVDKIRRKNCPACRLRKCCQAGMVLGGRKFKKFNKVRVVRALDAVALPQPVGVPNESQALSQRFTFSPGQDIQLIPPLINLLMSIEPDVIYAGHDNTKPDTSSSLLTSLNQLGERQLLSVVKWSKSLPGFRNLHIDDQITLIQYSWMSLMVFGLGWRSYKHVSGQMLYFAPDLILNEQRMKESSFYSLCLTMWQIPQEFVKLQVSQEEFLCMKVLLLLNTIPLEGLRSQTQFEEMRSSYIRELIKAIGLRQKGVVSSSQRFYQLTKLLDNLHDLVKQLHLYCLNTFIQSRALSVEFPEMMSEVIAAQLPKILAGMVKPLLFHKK
# Chain of Thyrotropin receptor (Homo sapiens) (P16473 whole entry, looked up): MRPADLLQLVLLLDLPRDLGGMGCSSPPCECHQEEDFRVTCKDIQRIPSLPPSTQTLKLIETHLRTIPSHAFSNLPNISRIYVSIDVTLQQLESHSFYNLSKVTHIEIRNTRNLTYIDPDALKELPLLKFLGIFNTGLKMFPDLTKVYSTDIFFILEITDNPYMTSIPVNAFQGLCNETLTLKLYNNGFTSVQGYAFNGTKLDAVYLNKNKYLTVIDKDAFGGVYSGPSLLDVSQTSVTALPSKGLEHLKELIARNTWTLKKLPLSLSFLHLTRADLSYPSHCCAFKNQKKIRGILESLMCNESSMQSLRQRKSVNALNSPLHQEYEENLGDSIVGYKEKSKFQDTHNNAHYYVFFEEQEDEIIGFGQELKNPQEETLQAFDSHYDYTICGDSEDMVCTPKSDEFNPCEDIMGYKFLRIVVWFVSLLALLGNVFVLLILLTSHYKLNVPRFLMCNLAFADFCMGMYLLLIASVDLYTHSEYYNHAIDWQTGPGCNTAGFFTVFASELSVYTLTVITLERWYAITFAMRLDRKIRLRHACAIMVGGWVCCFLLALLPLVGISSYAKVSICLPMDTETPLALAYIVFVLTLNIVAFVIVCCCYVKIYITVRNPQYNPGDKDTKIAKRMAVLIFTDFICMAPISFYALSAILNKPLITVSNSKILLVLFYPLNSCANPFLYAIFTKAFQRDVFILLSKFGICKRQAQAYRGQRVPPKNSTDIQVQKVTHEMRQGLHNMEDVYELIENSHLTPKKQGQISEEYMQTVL
# Chain of Nuclear receptor subfamily 1 group I member 2 (Rattus norvegicus) (Q9R1A7 whole entry, looked up): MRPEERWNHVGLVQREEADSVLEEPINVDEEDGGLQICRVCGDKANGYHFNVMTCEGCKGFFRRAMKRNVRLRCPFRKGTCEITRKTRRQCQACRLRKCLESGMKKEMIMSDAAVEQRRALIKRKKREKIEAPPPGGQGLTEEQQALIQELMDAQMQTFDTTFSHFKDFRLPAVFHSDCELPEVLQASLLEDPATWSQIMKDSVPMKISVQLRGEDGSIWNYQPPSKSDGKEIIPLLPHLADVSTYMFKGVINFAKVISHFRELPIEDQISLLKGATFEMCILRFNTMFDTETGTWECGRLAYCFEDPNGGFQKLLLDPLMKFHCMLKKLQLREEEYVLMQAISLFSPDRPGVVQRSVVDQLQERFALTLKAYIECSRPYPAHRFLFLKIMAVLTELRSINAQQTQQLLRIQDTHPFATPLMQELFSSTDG
smiles,measurement,setting,value
CN(CCO)CCO,outcome,[1],inactive
same,Potency,[2],inactive
same,Potency,[3],inactive
same,Potency,[4],inactive
same,Potency,[5],inactive
same,Potency,[6],inactive
same,outcome,[7],inactive
same,outcome,[8],inactive
same,Potency,[9],inactive
same,outcome,[10],inactive
same,Potency,[11],inactive
same,outcome,[12],inactive
same,Potency,[13],inactive
same,outcome,[14],inactive
same,Potency,[15],inactive
CCOC(=O)COc1ccc(Cl)cc1Cl,outcome,[1],inactive
same,Potency,[2],inactive
same,Potency,[3],inactive
same,Potency,[4],inactive
same,Potency,[5],inactive
same,Potency,[6],inactive
same,outcome,[7],inactive
same,Potency,[16],inactive
same,Potency,[9],inactive
same,outcome,[10],inactive
same,Potency,[11],inactive
same,outcome,[12],inactive
same,Potency,[13],inactive
same,Potency,[15],inactive
same,Potency,[17],inactive
N#CC(Br)(Br)C(N)=O,outcome,[1],inactive
same,Potency,[2],inactive
same,Potency,[3],inactive
same,Potency,[4],inactive
same,Potency,[5],inactive
same,Potency,[6],inactive
same,outcome,[7],inactive
same,outcome,[8],inactive
same,Potency,[9],inactive
same,outcome,[10],inactive
same,Potency,[11],inactive
same,outcome,[12],inactive
same,Potency,[13],61.1 µM (active)
same,outcome,[14],inactive
same,Potency,[15],inactive
ClC1=C(Cl)C2(Cl)C(CBr)CC1(Cl)C2(Cl)Cl (stereo unspecified),outcome,[1],inactive
same,Potency,[2],inactive
same,Potency,[3],inactive
same,Potency,[4],inactive
same,Potency,[5],inactive
same,Potency,[6],68.6 µM (active) and inactive
same,outcome,[7],inactive
same,Potency,[16],inactive
same,outcome,[8],inactive
same,Potency,[9],inactive
same,outcome,[10],inactive
same,Potency,[11],inactive
same,outcome,[12],inactive
same,outcome,[14],inactive
same,Potency,[15],inactive
same,Potency,[17],48.6 µM (active) and inactive
same,max activation,[18],0.545% (inactive)
same,Potency,[19],inactive
same,Potency,[20],inactive
ClCOCCl,outcome,[1],inactive
same,Potency,[2],inactive
same,Potency,[3],inactive
same,Potency,[4],inactive
same,Potency,[5],inactive
same,Potency,[6],inactive
same,outcome,[7],inactive
same,Potency,[16],inactive
same,outcome,[8],inactive
same,Potency,[11],inactive
same,outcome,[12],inactive
same,Potency,[13],inactive
same,outcome,[14],inactive
same,Potency,[15],inactive
CCCC[N+](=O)[O-],outcome,[1],inactive
same,Potency,[2],inactive
same,Potency,[3],inactive
same,Potency,[4],inactive
same,Potency,[5],inactive
same,outcome,[7],inactive
same,Potency,[16],inactive
same,outcome,[8],inactive
same,Potency,[9],inactive
same,outcome,[10],inactive
same,Potency,[11],inactive
same,outcome,[12],inactive
same,Potency,[13],inactive
same,outcome,[14],inactive
same,Potency,[15],inactive
same,Potency,[17],inactive
CN=CNc1ccc(C)cc1C,outcome,[1],inactive
same,Potency,[2],inactive
same,Potency,[3],inactive
same,Potency,[4],inactive
same,Potency,[5],inactive
same,Potency,[6],inactive
same,outcome,[7],inactive
same,Potency,[16],inactive
same,outcome,[8],inactive
same,Potency,[11],inactive
same,outcome,[12],inactive
same,Potency,[13],inactive
same,outcome,[14],inactive
same,Potency,[15],inactive
same,Potency,[17],inactive
Cc1ccc2c(c1)C1CN(C)CCC1N2 (stereo unspecified),"activity change, negative = inhibition",[1],8.62% [at 19 µM] (inactive)
same,"activity change, negative = cytotoxicity",[2],-4.97% [at 19 µM] (inactive)
same,activation,[3],-0.799% [at 19 µM] (inactive)
same,"activity change, negative = inhibition",[4],5.78% [at 18.9 µM] (inactive)
same,"activity change, negative = cytotoxicity",[5],-15.8% [at 18.9 µM] (inactive)
same,"activity change, negative = cytotoxicity",[6],-23.2% [at 19 µM] (inactive)
same,"viability change, negative = cytotoxic",[7],0.721% [at 15.8 µM] (inactive)
same,"activity change, negative = cytotoxicity",[16],-8.68% [at 15.8 µM] (inactive)
same,activation,[8],3.74% [at 15.8 µM] (inactive)
same,"activity change, negative = cytotoxicity",[11],-7.69% [at 19 µM] (inactive)
same,caspase activation,[12],-1.19% [at 19 µM] (inactive)
same,"activity change, negative = cytotoxicity",[13],-2.08% [at 19 µM] (inactive)
same,caspase-3/7 activation,[14],-0.28% [at 19 µM] (inactive)
same,"activity change, negative = cytotoxicity",[15],-0.14% [at 19 µM] (inactive)
same,max activation,[18],1.15% (inactive)
same,Potency,[19],inactive
same,Potency,[20],inactive
